Compound activity (PubChem BioAssay)
Shown are actives, neighbours in structure and some others; about 11% of the full set was active somewhere.
Sm TGR block: blocks Schistosoma mansoni thioredoxin glutathione reductase. Q962Y6. purified TGR, DTNB reduction, TNB absorbance 405 nm. Potency, µM (series often up to 114 µM), for the others: top-dose activity change, negative = inhibition, actives largely listed as inhibitors. 3% of 360,000 active. AID 485364; note: % is set by controls: 0 for no effect and ±100 for the full control effect; nearly all actives have a fitted effect of over 60% in size
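Kinetic colorimetric format: TGR-catalysed, NADPH-driven DTNB reduction monitored via TNB absorbance. Enzyme dispensed at 20 nM; compound exposure 15 min at room temperature before reaction start.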
Pf growth 96h: inhibits malaria parasite growth, 96 h; P. falciparum luciferase reporter growth, 96 h; Potency, µM (top dose mostly 28.7 µM), without a hit: top-dose activity change, negative = inhibition, hits mostly inhibitors; 6.9% of 320,000 active; note: % is set by controls: 0 for no effect and ±100 for the full control effect
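Infected RBCs, 2% Hct / 0.05% parasitemia final; luciferase-reporter P. falciparum; cpd 96 h, 37 C, 5% CO2; luciferase detection reagent; luminescence.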
NS1 function inh: blocks influenza NS1 protein function. 0.4% of 270,000 active. Potency, µM (highest dose often 46.1 µM), for the others: at the top dose activity, positive = more growth; calls by dose curve; note: actives are rising curves; nearly all actives have a fitted effect of over 50% in size
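Recovery from NS1-induced slow growth read by OD600 in budding yeast switched to galactose assay medium (pH 6.0, -URA) at 1:100 dilution. Compound 23 nl per well; the matching strain lacking NS1 serves as control.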
AMA1-RON2 inh: inhibitors of Plasmodium falciparum AMA1-RON2 interaction; AlphaScreen AMA1-biotinylated RON2 peptide binding; Potency, µM (highest dose often 58.2 µM), without a hit: at the top dose activity change, negative = inhibition, actives largely listed as inhibitors; 0.2% of 360,000 active; AID 720542;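 note: 0% = vehicle wells and -100% = peptide control; nearly all actives have a fitted effect of over 45% in size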
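AMA1 (3D7) with his tag at 25 nM final met compounds first, then biotinylated RON2 peptide at 25 nM; detection used donor plus acceptor beads, 10 µg/mL apiece, read by AlphaScreen after 30 min at room temperature.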
Pf growth 48h: inhibits P. falciparum growth in the first generation, 48 h. P. falciparum luciferase growth in erythrocytes, 48 h. Potency, µM (highest dose often 28.7 µM), for inactives: at the top dose activity change, negative = inhibition, usual class: inhibitors. 5.9% of 310,000 active. AID 504832; note: % is set by controls: 0 for no effect and ±100 for the full control effect
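Parasite viability was followed by luminescence of a genomically integrated firefly luciferase. Cultures held 0.1% parasitemia at 2% hematocrit (final), incubated under 5% CO2 at 37 C.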
Starred values were filed as active, the others as inactive; i = inactive; ? = inconclusive; . = no result shown; [ ] = dose if it differs, or a comment. Unless noted, calls come from the whole dose curve; as a rule, active = well fitted curve in the direction sought with a large enough effect; inconclusive = small, poorly fitted or top-dose-only effect, or another doubt; inactive = no such curve, though single readings can be large; an effect the other way counts as inactive or inconclusive. Potency is the fitted concentration of half-maximal effect.

SMILES	Sm TGR block	Pf growth 96h	NS1 function inh	AMA1-RON2 inh	Pf growth 48h
O=C(Nc1ncccc1O)c1cccc(S(=O)(=O)N2CCN(c3ccc(F)cc3)CC2)c1	1%	?	.	42%	-21%
C=CCn1c(O)c(C(C)=Nc2ccc(N(CC)CC)cc2)c(=O)[nH]c1=O	-24%	?	-6%	0%	?
CCn1c(SCC(=O)N(Cc2ccccc2)C2CCS(=O)(=O)C2)nc2ccccc2c1=O (centres undefined)	0%	.	-7%	-7%	5.2µM*
CCC(=O)Nc1c(OC(=O)CC)ccc2c(C)cc(=O)oc12	-22%	3.7µM*	-2%	-3%	-9%
CN1CCN(C(=O)c2cnn3c(C(F)(F)F)cc(-c4cccs4)nc23)CC1	4%	?	5%	-5%[11.6 µM]	-14%
CC(C)c1cnc2c(c1SCC(=O)Nc1cccc(F)c1)c(=O)n(C)c(=O)n2C	-2%	.	.	.	.
COc1cc(S(=O)(=O)N2CCOCC2)ccc1NC(=O)COC(=O)COc1ccccc1	0%	14%	.	11%	9%
O=[N+]([O-])c1ccc(/C=N/Nc2ccccn2)cc1	-3%	?	-3%	8%	63%
Cc1ccc(OCc2nnc(NC(=O)c3ccco3)s2)c(C)c1	-5%	1.9µM*	-8%	-3%	-3%
Cc1ccc(S(=O)(=O)NC2CC(C)(C)NC(C)(C)C2)cc1C	-9%	?	8%	-12%	?
C/C(=N\NS(=O)(=O)c1ccc([N+](=O)[O-])cc1)c1ccc2c(c1)OCO2	4%	5.9µM*	-8%	2%	40%
Cc1cccc(CS(=O)(=O)Cc2ccc(C(=O)NCc3ccc(Cl)cc3)o2)c1	3%	.	.	.	.
CCOC(=O)N1CCC(NC(=O)CC2C(=O)NCCN2Cc2ccccc2)CC1 (centres undefined)	?	9.3µM*	-11%	0%	17%
c1ccc2c(C3OCC4(CCCCC4)CO3)cccc2c1	.	.	.	5%	.
COc1ccccc1NC(=O)CN(Cc1ccco1)C(=O)c1cc2ccccc2o1	22µM*	-27%	.	.	-22%
CC(C)C(C)NC(=O)CSc1ccc(S(=O)(=O)N2CCOCC2)cn1 (centres undefined)	-17%	-7%	.	15%	-8%
CCCCN(C(=O)C1CCCO1)c1c(N)n(CCC)c(=O)[nH]c1=O (centres undefined)	.	.	.	15%	.
CC(=O)c1ccc(N=Nc2ccc(N(C)C)cc2)cc1	-2%	174%	.	?	i
CC(C)c1ccc(NC(=O)C2CC(=O)Nc3nc4ccccc4n32)cc1 (centres undefined)	-3%	6%	5%	1%	3%
CC(C)CC(NS(=O)(=O)c1ccccc1)C(=O)O (centres undefined)	1%	.	-13%	-2%	-7%
CC(=O)N1CCCc2cc(S(=O)(=O)NCc3ccccc3Cl)ccc21	16%	.	.	.	.
CCN1C(=NCCCOC(C)C)N[C@@H](CCc2ccccc2)[C@H](C(=O)NCCCOC(C)C)[C@H]1C	-11%	4.7µM*	2%	-4%	4.7µM*
CSc1ccccc1NC(=O)CN(C)C(=O)COc1ncnc2ccccc12	.	.	.	10%	.
CCOc1ccccc1N(CC(=O)NC1CCCCC1)C(=O)CCC(=O)Nc1nccs1	5%	4%	-8%	0%	?
Cc1ccc(CS(=O)Cc2ccc(C(=O)NCc3ccccc3Br)o2)cc1 (centres undefined)	-35%	?	8%	-13%	-18%
SMILES	Sm TGR block	Pf growth 96h	NS1 function inh	AMA1-RON2 inh	Pf growth 48h
Cc1ccc2cc(/C=N/Nc3nc4ccccc4[nH]3)c(Cl)nc2c1	-8%	?	14%	76%	0.74µM*
NC(=O)c1cnn2c(C(F)(F)F)cc(-c3ccccc3)nc12	11%	.	-2%	5%	11%
C=CCn1c(=O)[nH]c(=O)c2c(N)c(C(=O)c3ccc(OC)cc3)sc21	.	.	.	1%	.
O=C(COC(=O)c1ccc(Br)cc1)NCCN1C(=O)CSC1=O	-5%	37%	-2%	1%	0%
CCCN(C(=O)CSc1nc(C2CC2)n(-c2ccccc2)n1)C1CCS(=O)(=O)C1 (centres undefined)	-5%	-29%	.	0%	-20%
CN(C)CCCN(C(=O)CCc1ccccc1)c1nc2ccc(Cl)cc2s1	-7%	10µM*	9%	?	?
Cc1ccccc1C(=O)N1CCc2c([nH]c3ccccc23)C1C(F)(F)F (centres undefined)	-13%	?	1%	-11%	12µM*
Cc1ccc2oc3c(c(=O)c2c1)C(c1cccc(Cl)c1)N(CCCN1CCOCC1)C3=O (centres undefined)	?	?	-7%	13%	2.6µM*
CCC1S/C(=N/N=C/c2ccco2)N(c2ccc(F)cc2)C1=O (centres undefined)	-2%	?	10%	-3%	-4%
O=C(Nc1cccc(Br)c1)c1ccn[nH]1	17%	0.66µM*	-173%	-8%	78%
Cc1ccc2nc(N3C(=O)C(O)=C(C(=O)c4ccco4)C3c3ccc(C)o3)sc2c1 (centres undefined)	32µM*	5.2µM*	21%	8%	59%
CC(=O)Nc1nonc1-c1nnc(SCC(=O)Nc2ccc(F)cc2F)n1-c1ccccc1	1%	.	.	.	.
Cc1ccc(S(=O)(=O)Nc2ccc(-c3nc4ccc(C)cc4s3)cc2)cc1	1%	48%	19%	-5%	50%
CC(C)C[C@H](NC(=O)c1nc[nH]c1C(=O)NC1CCN(C(=O)OC(C)(C)C)CC1)C(=O)OCc1ccccc1	1%	12µM*	?	122%	?
C=CCc1cccc(/C=N/NC(=O)C(C)Nc2ccc(C)cc2)c1O (centres undefined)	0%	12µM*	-4%	27%	?
O=C(/C=C/c1ccc(Cl)cc1)OCC(=O)c1ccc[nH]1	-4%	39%	.	-6%	36%
CN(CC(=O)Nc1ccccc1C(F)(F)F)C(=O)CSc1nc(N)cc(N)n1	-10%	?	.	16%	-10%
Cc1cc(C)n(-c2ccc(C(=O)Nc3cccc(S(=O)(=O)N4CCCC4)c3)cc2)n1	4%	10µM*	.	-8%	-32%
Cc1cccn2c(CNCCCn3ncc4ccccc43)c(C(=O)N3CCCCC3)nc12	0%	15µM*	-1%	-3%	?
COc1ccc(C2CC(=O)C3=C(C2)Nc2ccccc2NC3c2coc3ccccc3c2=O)cc1OC (centres undefined)	0%	-19%	20%	-27%	7.4µM*
COc1ccc(N2CCN(Cc3cc(=O)oc4cc(-c5ccccc5)c(O)cc34)CC2)cc1	-20%	2.9µM*	10%	-10%	1.9µM*
CCOc1ccc(C(=O)Nc2ccc(NC(=O)c3ccccc3)c(C)c2)cc1[N+](=O)[O-]	4%	0.21µM*	12%	-8%	12%
